Fam108B inh = blocks mouse Fam108B hydrolase in RBBP9 counter-screen | inhibition, % at 9.51 µM | recombinant Fam108B, FP-Rh probe fluorescence polarization | AID 1947 | 0.33% of 300,000 active;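 active = inhibition above the screen mean inhibition plus 3 SD, computed separately per campaign, cut at about 18% in these data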;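 note: inhibitors lower polarization as less probe binds the enzyme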
GSTO1 counter = blocks human GSTO1 in RBBP9 counter-screen | AID 1974 | recombinant GSTO1, activity-based probe fluorescence polarization | 1.1% of 300,000 active | P78417 | inhibition, % at 5.96 µM;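 active = inhibition above the campaign mean inhibition plus 3 SD, cut at about 35% in these data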;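 note: 0% = GSTO1-1 with DMSO and 100% = wells lacking GSTO1-1 enzyme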
LYPLA2 counter = LYPLA2 (human) inhibition in PME1 counter-screen | O95372 | recombinant LYPLA2, FP-Rh probe fluorescence polarization | inhibition, % at 5.9 µM | 0.38% of 320,000 active;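 active = inhibition above the screen-wide mean plus 3 SD, limit set per campaign, cut at about 26% in these data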;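 note: 0% = LYPLA2 with DMSO and 100% = wells lacking LYPLA2 enzyme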
PME-1 inh = PME-1 (human) inhibition | recombinant PME-1, FP-Rh probe fluorescence polarization | inhibition, % at 5.9 µM | 0.53% of 320,000 active | Q9Y570;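 active = inhibition above the campaign mean of all compounds plus 3 SD, cut at about 26% in these data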;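 note: competitive labeling of PME-1 active site by serine hydrolase directed probe; 0% = PME-1 with DMSO and 100% = wells lacking PME-1 enzyme; inhibitors block probe labeling so polarization falls and inhibition rises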
LYPLA1 inh = LYPLA1 (human) inhibition in PME1 counter-screen. O75608. recombinant LYPLA1, FP-Rh probe fluorescence polarization. inhibition, % at 5.9 µM. 0.16% of 320,000 active;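 active = inhibition above the mean of all tested compounds plus 3 SD, set per campaign, cut at about 14% in these data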;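 note: inhibitors block serine hydrolase probe labeling of LYPLA1 so polarization falls; 0% = enzyme with DMSO and 100% = wells lacking LYPLA1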
PAD4 FP inh = PAD4 (human) enzyme inhibition; Q9UM07; recombinant PAD4, RCA probe fluorescence polarization; inhibition, % at 6.36 µM; 0.41% of 330,000 active; AID 485272;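 active = percent inhibition above a cutoff equal to the mean of all tested compounds plus 3 SD, cut at about 15% in these data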;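 note: 0% = PAD4 with RCA probe and DMSO and 100% = probe without PAD4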
Target sequence (Q9UM07 whole entry, looked up): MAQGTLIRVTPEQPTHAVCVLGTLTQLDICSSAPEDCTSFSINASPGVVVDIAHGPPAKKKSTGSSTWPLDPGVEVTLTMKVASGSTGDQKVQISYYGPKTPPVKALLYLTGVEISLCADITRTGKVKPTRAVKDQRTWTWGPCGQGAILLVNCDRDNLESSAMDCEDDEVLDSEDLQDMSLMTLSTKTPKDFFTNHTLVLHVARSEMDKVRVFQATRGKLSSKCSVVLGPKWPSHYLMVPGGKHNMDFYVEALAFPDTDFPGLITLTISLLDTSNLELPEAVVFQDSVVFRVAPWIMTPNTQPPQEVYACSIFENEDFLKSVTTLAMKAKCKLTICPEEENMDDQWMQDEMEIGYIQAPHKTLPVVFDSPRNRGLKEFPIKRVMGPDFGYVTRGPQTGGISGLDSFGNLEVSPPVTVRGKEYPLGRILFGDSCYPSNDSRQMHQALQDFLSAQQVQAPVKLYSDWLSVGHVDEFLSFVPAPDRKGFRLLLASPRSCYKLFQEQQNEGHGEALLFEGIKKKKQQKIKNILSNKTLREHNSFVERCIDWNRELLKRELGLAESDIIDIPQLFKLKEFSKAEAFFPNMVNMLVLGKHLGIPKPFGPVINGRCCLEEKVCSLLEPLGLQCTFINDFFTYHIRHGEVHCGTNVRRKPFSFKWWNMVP
Active calls of the source: *; / = no result given. An excerpt weighted towards active compounds, which were near 1.8% of everything screened.

SMILES	Fam108B inh	GSTO1 counter	LYPLA2 counter	PME-1 inh	LYPLA1 inh	PAD4 FP inh
COC(=O)c1cc2ccc(OC)cc2c2cc(OC)c(OC)cc12	/	/	/	/	/	0
Cc1cc(C(=O)CCl)c(C)n1CCc1ccc(Cl)cc1	-2	88*	-2	17	-5	-2
COc1ccc(NC(=O)CN(C)C(=O)c2cc(-c3ccco3)nc3ccccc23)cc1	3	37*	6	-6	-3	-7
CC(=O)n1cc(CO)c2ccccc21	-3	7	7	1	-3	0
CCOc1cc(N2CCOCC2)c(OCC)cc1NCC(=O)N1CCN(Cc2ccccc2)CC1	0	4	-17	1	-1	-6
Cc1[nH]c2ccccc2c1N=Nc1ccccc1C(=O)O	11	23	-8	30*	1	-19
O=S(=O)(Nc1ccncc1Cl)c1cccc(Cl)c1Cl	-3	6	1	2	-1	-2
O=C(CCC(F)(F)F)N1CCCC(N2CCN(c3cccc(Cl)c3)CC2)C1 (stereo unspecified)	-7	-2	30*	-6	-1	-3
COc1ccc2c(c1)oc(=O)c1cc(OC)ccc12	-12	-10	-3	-4	2	-8
Cc1cc(C)cc(NS(=O)(=O)c2cccs2)c1	2	2	-5	0	0	3
Cc1ccc(N2C(=O)CSCC2=O)cc1	-3	3	-6	1	0	-1
O=Cc1[nH]c2ccccc2c1N(C(=O)CCl)c1ccc([N+](=O)[O-])cc1	-5	73*	6	2	2	11
C=CCOc1ccc(/C=N/NC(=O)c2cc3c(OC)cc(OC)cc3[nH]2)cc1	13	-25	-28	41*	-22	1
O=C(CN1CCN(c2ccccn2)CC1)Nc1ccc(Cl)c(C(F)(F)F)c1	-5	11	3	8	2	-1
COc1cc(/C=N/NC(=O)c2cc(C34CC5CC(CC(C5)C3)C4)[nH]n2)ccc1O	21*	4	-13	15	-11	0
COc1cc(/C=C/C(=O)O)cc(S(=O)(=O)Nc2ccccc2Cl)c1OC	1	1	1	-2	2	1
Cc1cnc([N+](=O)[O-])n1CCOC(=O)NC(=O)c1cccc(F)c1	-2	-5	-2	-9	1	-8
O=C(/C(=N/N=C/c1ccc(O)c(O)c1)c1ccccc1)c1ccccc1	22*	2	-20	30*	-18	-2
O=C(NC1CCCC1)C(c1ccc(F)cc1)N(Cc1ccccc1Cl)C(=O)CCl (stereo unspecified)	-1	72*	2	2	2	-1
O=C(CSc1nnnn1-c1cccnc1)Nc1ccccc1F	1	0	0	8	2	-1
O=C1Nc2ccc(C(F)(F)F)cc2N2CCCC12 (stereo unspecified)	-4	38*	-10	-4	-6	-8
C/C(=N/NC(=O)CNC(=O)/C=C/c1ccccc1)c1ccco1	3	7	1	0	-2	-4
COc1ccc(-n2c(N)c(C(=O)NCc3ccco3)c3nc4ccccc4nc32)c(OC)c1	-6	37*	-23	-10	-6	1
CCN(CC)S(=O)(=O)c1cccc(NC(=O)COc2ncnc3sccc23)c1	-3	7	-7	-10	-3	-3
O=C(c1ccc(Cl)c(NC2=NC3CS(=O)(=O)CC3S2)c1)N1CCN(c2ccc(F)cc2)CC1 (stereo unspecified)	-1	-7	5	2	-2	6
SMILES	Fam108B inh	GSTO1 counter	LYPLA2 counter	PME-1 inh	LYPLA1 inh	PAD4 FP inh
CN(c1ccc(OCC(=O)N2CCC(C(N)=O)CC2)cc1)S(=O)(=O)c1cccs1	1	2	-2	6	-3	-4
O=C(COc1ccc2ccccc2c1Br)Nc1ncn[nH]1	-3	3	-2	1	-1	3
COc1ccc(OC)c(C2C(C#N)=C(N)Oc3c2c(C)nn3-c2cccc(Cl)c2)c1 (stereo unspecified)	4	20	6	4	-2	35*
CCOc1cc(/C=C2\N=C(SCC)SC2=O)cc([N+](=O)[O-])c1OC(C)=O	14	-6	6	35*	11	1
Fc1ccc(-c2nnn3c2nc(NCc2ccccc2)c2ccccc23)cc1	2	-10	3	2	0	1
C[C@@]12CCC[C@H](O1)[C@@H]([C@H](O)c1ccccc1)O2	/	/	/	/	/	-2
O=C(CNC(=S)N(Cc1ccccc1)Cc1ccccc1F)NCCc1ccc(Cl)cc1	-23	-6	-18	-3	-18	-5
COC(=O)CCC(=O)OC1(C)C(=O)C2=CN(Cc3ccc4c(c3)OCO4)C(c3ccc(OC)cc3)=CC2=C(Br)C1=O (stereo unspecified)	2	31	0	0	1	-23
N#CCC(=O)Nc1ccc(C(=O)OCC(=O)Nc2ccccc2Sc2ccccc2)cc1	6	-35	2	34*	-13	-2
N#CCC(=O)N/N=C\c1ccccc1OC/C=C/c1ccccc1	-10	4	19	-5	-9	-8
Cc1ccc(S(=O)(=O)N/N=C/c2ccc(O)c(O)c2)cc1[N+](=O)[O-]	-4	50*	0	-5	2	-3
Cc1nn(-c2ccccc2)c2ncc(C(=O)c3cc(Cl)ccc3O)cc12	-9	-2	-6	29*	-8	-3
Cc1cccc(Oc2cc(N)cc([N+](=O)[O-])c2)c1	-4	2	31*	0	3	0
Cc1ccc(/C=N/Nc2ccnc3cc(Cl)ccc23)c(C)c1	16	-9	4	35*	1	0
Cn1c(=NC(=O)c2ccco2)sc2ccccc21	2	36*	6	-6	3	1
Cc1nc2ccccc2c(=O)n1/N=C/c1ccc(C(C)C)cc1	1	-2	22	-15	-3	-2
Cc1cccc(NC(=O)CCC(=O)OCC(=O)c2ccc(Oc3ccc([N+](=O)[O-])cc3)cc2)c1	3	8	31*	5	1	0
O=C(NCC(=O)N1CCN(S(=O)(=O)c2ccc3c(c2)OCCO3)CC1)c1ccccc1Cl	/	/	3	-1	-1	1
COc1cc(/C=N/Nc2nc3ccccc3[nH]2)ccc1O	8	2	4	-50	2	-1
CC(C)CC1Nc2ncnc(N3CCN(c4ccccc4)CC3)c2N(Cc2ccc(Br)cc2)C1=O (stereo unspecified)	-4	6	4	-5	-4	4
C/C(=N\NC(=O)c1cccc(O)c1)c1cccc(NC(=O)c2ccc(F)cc2)c1	6	-5	-3	-6	0	7
Cc1ccc(S(=O)(=O)Oc2cccc(/C=N/Nc3ccc(C(=O)O)cc3)c2)cc1	18	-8	10	31*	5	-3
COC(=O)/C=C1/SC(=NC(=O)c2ccc(Cl)cc2)NC1=O	-7	0	5	7	-1	-6
CCCN(CCC)CCCNC(=O)c1cn(CC)c2ccc(S(=O)(=O)N(C)C3CCCCC3)cc2c1=O	4	0	-8	49*	-4	1
